In all, about 5,500 compounds went through this assay and about 2,000 (36%) were called active. Roughly 18% stayed inconclusive and do not appear here. Cut-off read from the data, not from the text of the source: active = normalized growth mostly below about 0.91 (no sharp cut-off); inconclusive = no clear call, values can overlap the other calls; inactive = mostly above about 0.92. The list shows a part of the results.
Experiment: chemical genetic growth profiling, strain panel (AID 1159580);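 note: tested at 20 µM; growth read once vehicle control cultures reached saturation at 30 °C; 1 = growth at the plate median or of vehicle wells; lower values mean less growth of the strain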
Conditions: S. cerevisiae deletion strains, growth OD

Measured: normalized growth

Cc1nc(-c2cccnc2)nc(NCc2ccccc2)c1Cl
active: locus YLR113W, strain HOG1, hits give low values 0.846
inactive: locus YAR019C, strain CDC15, hits give low values 0.943 | locus YBL105C, strain PKC1, hits give low values 0.945 | locus YBR135W, strain CKS1, hits give low values 0.941 | locus YBR136W, strain MEC1, hits give low values 0.919 | locus YBR160W, strain CDC28, hits give low values 0.955 | locus YDL017W, strain CDC7, hits give low values 0.943 | locus YDL028C, strain MPS1, hits give low values 0.926 | locus YDL101C, strain DUN1, hits give low values 0.938 | locus YDL108W, strain KIN28, hits give low values 0.924 | locus YDL132W, strain cdc53, hits give low values 0.939 | locus YDL214C, strain PRR2, hits give low values 0.866 | locus YDR052C, strain DBF4, hits give low values 0.945 | locus YDR054C, strain cdc34, hits give low values 0.933 | locus YDR226W, strain ADK1, hits give low values 0.951 | locus YDR477W, strain SNF1, hits give low values 0.887 | locus YER123W, strain YCK3, hits give low values 0.784 | locus YER133W, strain GLC7, hits give low values 0.853 | locus YFL009W, strain cdc4, hits give low values 0.932 | locus YFL029C, strain CAK1, hits give low values 0.941 | locus YFR003C, strain YPI1, hits give low values 0.943 | locus YFR019W, strain FAB1, hits give low values 0.946 | locus YFR028C, strain CDC14, hits give low values 0.931 | locus YGR040W, strain KSS1, hits give low values 0.841 | locus YGR052W, strain FMP48, hits give low values 0.937 | locus YGR092W, strain DBF2, hits give low values 0.8 | locus YHR030C, strain SLT2, hits give low values 0.936 | locus YHR079C, strain IRE1, hits give low values 0.887 | locus YHR082C, strain KSP1, hits give low values 0.935 | locus YHR205W, strain SCH9, hits give low values 0.886 | locus YIL147C, strain SLN1, hits give low values 0.929 | locus YJL095W, strain BCK1, hits give low values 0.923 | locus YJL128C, strain PBS2, hits give low values 0.907 | locus YJL157C, strain FAR1, hits give low values 0.877 | locus YJR016C, strain ILV3, hits give low values 0.935 | locus YJR066W, strain TOR1 (second series), hits give low values 0.884 | locus YJR066W, strain TOR1, hits give low values 0.922 | locus YKL048C, strain ELM1, hits give low values 0.94 | locus YKL067W, strain YNK1, hits give low values 0.89 | locus YKL101W, strain HSL1, hits give low values 0.892 | locus YKL193C, strain SDS22, hits give low values 0.937 | locus YKL203C, strain TOR2, hits give low values 0.923 | locus YLR133W, strain CKI1, hits give low values 0.913 | locus YLR403W, strain SFP1, hits give low values 0.849 | locus YML070W, strain DAK1, hits give low values 0.847 | locus YMR001C, strain CDC5, hits give low values 0.938 | locus YMR205C, strain PFK2 (second series), hits give low values 0.897 | locus YMR277W, strain FCP1, hits give low values 0.943 | locus YNL006W, strain LST8, hits give low values 0.954 | locus YNL020C, strain ARK1, hits give low values 0.885 | locus YNL161W, strain CBK1, hits give low values 0.952 | locus YNL183C, strain NPR1, hits give low values 0.898 | locus YNL207W, strain RIO2, hits give low values 0.922 | locus YNL222W, strain SSU72, hits give low values 0.942 | locus YNL307C, strain MCK1 (second series), hits give low values 0.899 | locus YOL078W, strain AVO1, hits give low values 0.941 | locus YOL136C, strain PFK27, hits give low values 0.877 | locus YOR061W, strain CKA2, hits give low values 0.89 | locus YOR119C, strain RIO1, hits give low values 0.889 | locus YOR231W, strain MKK1, hits give low values 0.9 | locus YOR329C, strain SCD5, hits give low values 0.948 | locus YPL031C, strain PHO85, hits give low values 0.82 | locus YPL153C, strain RAD53, hits give low values 0.841 | locus YPL204W, strain HRR25, hits give low values 0.856 | locus YPL209C, strain IPL1, hits give low values 0.942 | locus YPL256C, strain CLN2, hits give low values 0.908 | locus YPR025C, strain CCL1, hits give low values 0.951 | locus YPR106W, strain ISR1, hits give low values 0.953 | locus YPR111W, strain DBF20, hits give low values 0.942 | strain NNK1, hits give low values 0.94 | strain TSCII, hits give low values 0.934
